Potency data for 2 molecules are collected here from PubChem BioAssay (NCATS).

Inconclusive results are not listed. Entries that show only a call come without a potency. Active and inactive are the calls of the source. The call rests on the fitted dose curve.

The target of the assay is Atrial natriuretic peptide receptor 1 (Homo sapiens) (UniProt P16066). The assay can be described thus: Natriuretic polypeptide receptor (hNpr1) antagonism - Pilot CMLD screen (AID 1347052).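 Further: HEK293 cells with hNpr1 stimulated by hNppA peptide at 0.1 nM; cGMP level read as GloSensor luciferase luminescence after agonist stimulation; series mostly up to about 9.2 µM.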
Chain of Atrial natriuretic peptide receptor 1 (Homo sapiens) (P16066 whole entry, looked up): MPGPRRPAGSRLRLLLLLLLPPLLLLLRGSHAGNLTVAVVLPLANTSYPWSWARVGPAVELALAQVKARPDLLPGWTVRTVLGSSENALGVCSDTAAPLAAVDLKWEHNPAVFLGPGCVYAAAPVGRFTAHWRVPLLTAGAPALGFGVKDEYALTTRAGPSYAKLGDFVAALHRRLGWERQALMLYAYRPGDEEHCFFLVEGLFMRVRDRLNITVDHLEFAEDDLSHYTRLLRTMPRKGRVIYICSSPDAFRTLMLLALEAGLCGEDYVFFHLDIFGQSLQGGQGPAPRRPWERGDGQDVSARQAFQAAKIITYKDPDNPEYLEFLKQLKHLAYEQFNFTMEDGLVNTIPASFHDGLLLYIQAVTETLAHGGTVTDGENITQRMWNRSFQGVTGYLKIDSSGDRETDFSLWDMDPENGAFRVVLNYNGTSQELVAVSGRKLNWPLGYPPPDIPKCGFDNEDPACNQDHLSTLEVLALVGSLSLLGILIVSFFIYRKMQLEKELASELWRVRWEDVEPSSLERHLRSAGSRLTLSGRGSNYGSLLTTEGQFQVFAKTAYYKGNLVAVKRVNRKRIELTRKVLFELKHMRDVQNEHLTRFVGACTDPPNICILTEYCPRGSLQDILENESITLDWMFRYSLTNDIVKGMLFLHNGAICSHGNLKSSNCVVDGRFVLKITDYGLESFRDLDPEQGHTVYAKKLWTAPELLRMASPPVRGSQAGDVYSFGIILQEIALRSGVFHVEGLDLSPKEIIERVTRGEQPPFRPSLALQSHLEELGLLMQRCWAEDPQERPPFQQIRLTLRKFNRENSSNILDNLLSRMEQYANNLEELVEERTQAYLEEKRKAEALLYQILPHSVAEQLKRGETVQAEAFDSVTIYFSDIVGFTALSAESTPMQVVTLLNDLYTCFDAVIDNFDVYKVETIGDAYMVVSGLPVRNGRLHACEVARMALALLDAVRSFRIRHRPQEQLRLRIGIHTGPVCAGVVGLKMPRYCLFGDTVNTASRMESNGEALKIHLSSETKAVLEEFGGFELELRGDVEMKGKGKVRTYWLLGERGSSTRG

For the molecule `COC(=O)c1ccc(CN2C(=O)[C@@]3(CC(C)=CC[C@@H](COc4ccccc4)O3)c3ccccc32)cc1`, the Potency entry is “inactive”.

Take `CC(C)(C)Nc1oc(-c2ccccc2)nc1-c1cccc2ccccc12`: the Potency result was “inactive”.
